Data on 39 compounds can be found in PubChem BioAssay (NCI).

This is part of a sample that, as a whole, favours compounds with a hit. Of some 83,000 tested, about 20% had one in any assay.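 Single-concentration screen, 48 h exposure, 96-well plates. Endpoint: percent growth. Below 10 = active.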 Unmarked numbers belong to inactive results. The source made the active and inactive calls.

In the first experiment the test system is UO-31 renal. The experiment is described as follows: NCI-60 one-dose screen, 48 h (100 = growth as untreated, 0 = no growth, -100 = all killed). As to conditions: 10 µM unless noted.
With `CCCCCCC(CC#N)(CCC)CCCC` (stereo not drawn), the growth is 97.6%.

For `COc1ccc(NC(=O)c2ccccc2-c2ccccc2)c(C(N)=O)c1`, the growth is 40.1%.

Regarding `Cc1ccc(-c2csc(N)n2)cc1`, the growth is 88.6%.

For the compound `NS(=O)(=O)c1ccc(N2CC(c3nc4ccccc4[nH]3)CC2=O)cc1` (stereo not drawn), the growth was 76.6%.

Consider `Cc1nn(-c2ccccc2)c2nc(N)c(C3=NCCO3)nc12`, for which the growth is 73.5%.

Regarding `CCCCNCCCN(CCCC)CCCNCCCC`, the growth was 83.7%.

For the compound `C1CCC(C(CC2CCCCN2)C2CCCCC2)CC1` (stereo not drawn), the growth is 11.9%.

Turning to `Oc1c(Cl)cc(Cl)c(Cl)c1Cc1c(O)c(Cl)cc(Cl)c1Cl`, the growth is -2.22% (active).

As to `CSc1nc(Nc2ccc(S(=O)(=O)Nc3ccon3)cc2)c(C#N)c(-c2ccc(Cl)cc2)n1`, the growth is 86%.

With `O=C(Nc1nc2ccc(OC(F)(F)F)cc2s1)c1ccc(F)cc1`, the growth was -4.24% (active).

Take `COc1cccc(C=Nc2cc(C(C)C)c(O)cc2C)c1O`: the growth was 72.4%.

For the compound `COC(=O)[C@H](Cc1cn(C)cn1)NC(=O)[C@H](Cc1ccccc1)NC(=O)Nc1cc(C(F)(F)F)cc(C(F)(F)F)c1`, the growth was -93.4% [100 µM] (active).

For `Cn1c(N2N=C(c3ccc(Cl)cc3)CC2c2ccccc2)nc(-c2ccccc2)c(C#N)c1=O` (stereo not drawn), the growth is 60.5%.

As to `NC(=NCCCCCCN=C(N)/N=C(\N)Nc1ccc(Cl)cc1)/N=C(\N)Nc1ccc(Cl)cc1`, the growth was 46.6%.

In the case of `Oc1c(N=Nc2nn[nH]n2)ccc2ccccc12`, the growth is 59.1%.

Regarding `Cc1ccc(/C=C/C(=O)c2ccc(F)cc2)s1`, the growth was 57.6%.

Turning to `CC[N+](CCCCCCCCCC[N+](CC)(c1ccccn1)c1ccccn1)(c1ccccn1)c1ccccn1`, the growth was 26.4%.

As to `O=C(c1ccc(N2CCOCC2)cc1[N+](=O)[O-])N1CCOCC1`, the growth was 99.4%.

With `Cc1ccc(-c2c3c(N)nc(-c4ccncc4)nc3nc3c2c(C)nn3-c2ccccc2)cc1`, the growth is 93.4%.

As for `COc1cccc(CCN2C(=O)CCC3=C2CCC3=O)c1`, the growth is 85.7%.

Take `CC(=O)c1nn(-c2ccccc2)c(=Nc2ccccc2)cc1C`: the growth is 86.2%.

For the compound `COc1ccc(-c2nc3sc4c(c3c(=O)[nH]2)CCCCCC4)cc1`, the growth was 62%.

Regarding `CCOC(=O)/C(=C/CC/C(C)=C/CC/C(C)=C/CCc1ccoc1)CC(=O)N1CCCCC1`, the growth is 25.1%.

On to `CCCCCCCSc1ncnc2[nH]ncc12`, for which the growth was 60.6%.

As for `CC1CC=CCC1C1OCC(C)(C)CO1` (stereo not drawn), the growth is 97.7%.

In the case of `Cc1[nH]c(=O)[nH]c(=O)c1CCSSCCc1c(C)[nH]c(=O)[nH]c1=O`, the growth is 83.3%.

With `CC(NNC(=S)N1CCCCCC1)c1ccc2ccccc2n1` (stereo not drawn), the growth is 9.9% (active).

Take `NS(=O)(=O)c1ccc(-n2nc(-c3ccc(Br)cc3)ccc2=O)cc1`: the growth was 89.2% [100 µM].

For the compound `CCOc1cc(CCNS(=O)(=O)c2ccc(C)cc2)c(C(C)=O)cc1OCC`, the growth is -69.9% [100 µM] (active).

Take `CC(=O)N1N=C(c2ccc(Nc3ccnc4cc(Cl)ccc34)cc2)CC1c1ccc(Cl)cc1` (stereo not drawn): the growth was 24.1%.

`COC(=O)[C@H](Cc1cnc[nH]1)NC(=O)[C@@H](NC(=O)Nc1cc(C(F)(F)F)cc(C(F)(F)F)c1)C(C)C`: the growth is -21.7% [100 µM] (active).

In the case of `CCCCCCCCCCCCC1CCCC(C)C1` (stereo not drawn), the growth is 87.9%.

As for `FC(F)(F)c1ccc(-c2cnc(-c3nn[nH]n3)nc2NC2CCCCCC2)cc1`, the growth is 38.2% [50 µM].

Consider `CCCCCc1c(C)[nH]c(/C=C2\N=C(c3ccc[nH]3)C=C2OCc2ccccc2)c1C`, for which the growth was -93.6% [100 µM] (active).

On to `COc1c(Br)cc(C(c2cc(Br)c(OC)c(Br)c2)c2ccccc2C(=O)O)cc1Br`, for which the growth was 68.9%.

As to `CCOC(=O)C(C(=O)OCC)C1CCCCC1`, the growth was 91.8%.

Turning to `N#Cc1ncc(-c2ccc(C(F)(F)F)cc2)c(NC2CCCCCC2)n1`, the growth is 5.41% (active).

In the case of `CCCCCCCC[Si](OCC)(OCC)OCC`, the growth was 81.1%.

On to `C[C@H]1O[C@@H](O[C@H]2[C@@H](O)C[C@H](O[C@H]3[C@@H](O)C[C@H](O[C@H]4CC[C@]5(C)C6CC[C@]7(C)[C@@H](C8=CC(=O)OC8)CC[C@]7(O)C6CC[C@@H]5C4)O[C@@H]3C)O[C@@H]2C)C[C@H](O)[C@@H]1O` (stereo partly drawn), for which the growth was -90.4% (active).

For another experiment, the system named is TK-10 renal. The description is as above. The following applies: 10 µM unless noted.
For `CCCCCCC(CC#N)(CCC)CCCC` (stereo not drawn), the growth was 102%.

For `Cc1ccc(-c2csc(N)n2)cc1`, the growth is 97.2%.

For `Cc1nn(-c2ccccc2)c2nc(N)c(C3=NCCO3)nc12`, the growth is 128%.

Regarding `CCCCNCCCN(CCCC)CCCNCCCC`, the growth is 97.3%.

In the case of `C1CCC(C(CC2CCCCN2)C2CCCCC2)CC1` (stereo not drawn), the growth was 21.2%.

Turning to `O=C(Nc1nc2ccc(OC(F)(F)F)cc2s1)c1ccc(F)cc1`, the growth is 21.8%.

As to `COc1cccc(C=Nc2cc(C(C)C)c(O)cc2C)c1O`, the growth is 99.8%.

Take `COC(=O)[C@H](Cc1cn(C)cn1)NC(=O)[C@H](Cc1ccccc1)NC(=O)Nc1cc(C(F)(F)F)cc(C(F)(F)F)c1`: the growth was -97.9% [100 µM] (active).

With `Cn1c(N2N=C(c3ccc(Cl)cc3)CC2c2ccccc2)nc(-c2ccccc2)c(C#N)c1=O` (stereo not drawn), the growth was 117%.

Regarding `Oc1c(N=Nc2nn[nH]n2)ccc2ccccc12`, the growth is 132%.

On to `CC[N+](CCCCCCCCCC[N+](CC)(c1ccccn1)c1ccccn1)(c1ccccn1)c1ccccn1`, for which the growth was -3% (active).

With `Cc1ccc(-c2c3c(N)nc(-c4ccncc4)nc3nc3c2c(C)nn3-c2ccccc2)cc1`, the growth was 12.3%.

As to `COc1cccc(CCN2C(=O)CCC3=C2CCC3=O)c1`, the growth was 107%.

Take `CC(=O)c1nn(-c2ccccc2)c(=Nc2ccccc2)cc1C`: the growth was 104%.

For the compound `COc1ccc(-c2nc3sc4c(c3c(=O)[nH]2)CCCCCC4)cc1`, the growth was 60.5%.

Consider `CCCCCCCSc1ncnc2[nH]ncc12`, for which the growth was 81.1%.

For the compound `CC1CC=CCC1C1OCC(C)(C)CO1` (stereo not drawn), the growth was 111%.

As for `Cc1[nH]c(=O)[nH]c(=O)c1CCSSCCc1c(C)[nH]c(=O)[nH]c1=O`, the growth is 101%.

Take `CC(NNC(=S)N1CCCCCC1)c1ccc2ccccc2n1` (stereo not drawn): the growth is 41.9%.

As to `NS(=O)(=O)c1ccc(-n2nc(-c3ccc(Br)cc3)ccc2=O)cc1`, the growth is 22.2% [100 µM].

On to `CCOc1cc(CCNS(=O)(=O)c2ccc(C)cc2)c(C(C)=O)cc1OCC`, for which the growth is 84.6% [100 µM].

On to `COC(=O)[C@H](Cc1cnc[nH]1)NC(=O)[C@@H](NC(=O)Nc1cc(C(F)(F)F)cc(C(F)(F)F)c1)C(C)C`, for which the growth was -95% [100 µM] (active).

As for `CCCCCCCCCCCCC1CCCC(C)C1` (stereo not drawn), the growth was 94.2%.

For the compound `FC(F)(F)c1ccc(-c2cnc(-c3nn[nH]n3)nc2NC2CCCCCC2)cc1`, the growth was 105% [50 µM].

Regarding `CCCCCc1c(C)[nH]c(/C=C2\N=C(c3ccc[nH]3)C=C2OCc2ccccc2)c1C`, the growth was -81.3% [100 µM] (active).

Take `COc1c(Br)cc(C(c2cc(Br)c(OC)c(Br)c2)c2ccccc2C(=O)O)cc1Br`: the growth was 106%.

`CCOC(=O)C(C(=O)OCC)C1CCCCC1`: the growth was 101%.

Take `N#Cc1ncc(-c2ccc(C(F)(F)F)cc2)c(NC2CCCCCC2)n1`: the growth was 58.1%.

Take `CCCCCCCC[Si](OCC)(OCC)OCC`: the growth was 90.8%.
